From PubChem
Most compounds without a hit are left out; they make up all but 19% or so of the library.
DT40 TDP1 no CPT: qHTS for Inhibitors of human tyrosyl-DNA phosphodiesterase 1 (TDP1): qHTS in cells in absence of CPT; DT40 Tdp1-/- hTDP1 cells, no CPT, ATP luminescence, 48 h; actives 15% (n = 420,000); Potency, µM (series often up to 46.2 µM), for inactives: at the highest dose activity change, negative = growth inhibition, hits mostly inhibitors; AID 686978, 2013; also: potency is read from the fitted curve at half-maximal effect; nearly all actives have a fitted effect of over 55% in size
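Compound effects on proliferation are scored in DT40 Tdp1-/-;hTDP1 cells in the absence of CPT. ATP levels (CellTiter-Glo luminescence) are recorded after a ≥48 hr, 37 °C incubation.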
DT40 TDP1 CPT: growth inhibition of DT40 Tdp1-/-;hTDP1 cells with camptothecin (screen for TDP1 inhibitors). actives 12% (n = 420,000). chicken DT40 Tdp1-/-;hTDP1 cells + 20 nM CPT, ATP luminescence, 48 h. Potency, µM (highest dose often 46.2 µM), without a hit: at the top dose activity change, negative = growth inhibition, usual class: inhibitors. AID 686979; also: potency is read from the fitted curve at half-maximal effect; nearly all actives have a fitted effect of over 55% in size
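Cell growth measured by CellTiter-Glo luminescence after a minimum 48 h, 37 C compound exposure with 20 nM CPT in Tdp1-knockout DT40 cells stably expressing hTDP1, seeded 400/well; qHTS titration format.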
HT1080-NT tox: kills 2HG-producing HT-1080-NT fibrosarcoma cells | HT-1080-NT fibrosarcoma viability, CellTiter-Glo ATP luminescence, 48 h | Potency, µM (series often up to 46.1 µM), for inactives: at the top dose activity, negative = less viability, usual class: cytotoxic | actives 1.6% (n = 360,000) | AID 686970;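 also: NT is the 2HG producing partner of a matched IDH1 knockdown line; potency is read from the fitted curve at half-maximal effect; 0% = DMSO-treated cells and -100% = media-only wells without cells; nearly all actives have a fitted effect of over 55% in size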
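Fibrosarcoma NT cells, 750 per well in 5% FBS RPMI, were exposed to compound for 48 hours. Viability: CellTiter-Glo luminescence.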
ELG1 DNA repair: inhibitors of ELG1-dependent DNA repair in HEK293T cells | HEK293T ELG1-luciferase reporter, luminescence, 16 h; DNA damage induced by 5-fluorouridine | Potency, µM (series often up to 46.1 µM), for the others: at the top dose activity change, negative = inhibition, most hits filed as inhibitors | actives 2.3% (n = 330,000) | AID 504467; also: potency is read from the fitted curve at half-maximal effect; nearly all actives have a fitted effect of over 55% in size
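HEK293T cells expressing luciferase-tagged ELG1 (2,000/well) received 5-Fluorouridine plus compound or DMSO for 16 hr at 37 °C. Luciferase was read by ONE-Glo luminescence after 30 min at room temperature.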
IL1B secr inh: blocks inflammasome-driven IL-1 beta release | THP-1 LPS/ATP IL-1B secretion, AlphaLISA, 16 h; hits give low values | activity change, % at 57.5 µM | actives 4.7% (n = 360,000) | AID 743279; in the data active = activity change below about -50%; inconclusive = mostly about -30% to -49%
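Secreted IL-1B measured by AlphaLISA bead assay after 16 h compound exposure of THP-1 cells; compounds (final up to 57.5 uM) added 1 h before LPS (250 ng/mL) and ATP (1.25 mM) stimulation; lower signal means less secretion.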
HT1080 IDH1KD tx: HT-1080 IDH1 knockdown cell toxicity (counter line) | HT-1080 IDH1 knockdown viability, ATP luminescence, 48 h | Potency, µM (titrated, usually from 46.1 µM), for the others: at the top dose activity, negative = toxicity, most hits filed as cytotoxic | actives 2% (n = 360,000);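 also: potency is read from the fitted curve at half-maximal effect; 0% = DMSO wells and -100% = cell-free medium wells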
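HT-1080-IDH1KD cells (IDH1 knocked down), 750/well in RPMI with 5% FBS, treated with compound 48 h at 37 degrees C. Viability by CellTiter-Glo luminescence, normalised to DMSO and no-cell wells; concentration-response curves classed.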
* = called active by the depositor. Unless noted, calls follow the shape of the dose curve; as a rule, active = well fitted curve in the direction sought with a large enough effect; inconclusive = small, poorly fitted or top-dose-only effect, or another doubt; inactive = no such curve, though single readings can be large; an effect the other way counts as inactive or inconclusive. Unless noted, % is scaled to controls: 0 for no effect and ±100 for the full control effect.

How did O=CNC1c2ccccc2CCc2ccccc21 do in these assays?
DT40 TDP1 no CPT: -10%; DT40 TDP1 CPT: -6%; HT1080-NT tox: -1%; IL1B secr inh: 20; HT1080 IDH1KD tx: -26%

What do the screens show for `Cc1ccc(OCCN2C(=O)C(=O)c3cccc(C)c32)cc1`?
DT40 TDP1 no CPT: 2.9µM*; DT40 TDP1 CPT: 2.3µM*; HT1080-NT tox: -1%; ELG1 DNA repair: 8%; IL1B secr inh: 2; HT1080 IDH1KD tx: 11%

How did CCNC(=O)C1(C)CCN(Cc2ccc(OC(F)(F)F)cc2)C1 (stereo not drawn) do in these assays?
DT40 TDP1 no CPT: -26%; DT40 TDP1 CPT: -24%; HT1080-NT tox: 13%; IL1B secr inh: 0; HT1080 IDH1KD tx: 11%

How did COc1ccc(CNC(=O)c2ccc(Cn3nc(C)c([N+](=O)[O-])c3C)o2)cc1 do in these assays?
DT40 TDP1 no CPT: 23µM*; DT40 TDP1 CPT: inconclusive; HT1080-NT tox: 0%; ELG1 DNA repair: inconclusive; IL1B secr inh: -23; HT1080 IDH1KD tx: -15%

Results for CCCNc1ccc(-c2nc(-c3ccccn3)no2)cc1[N+](=O)[O-] ?
DT40 TDP1 no CPT: -16%; DT40 TDP1 CPT: -5%

Results for Cc1cc(=O)n2[nH]cc(-c3ccccc3)c2n1 ?
DT40 TDP1 no CPT: inconclusive; DT40 TDP1 CPT: inconclusive; HT1080-NT tox: -24%; ELG1 DNA repair: -7%; IL1B secr inh: -3; HT1080 IDH1KD tx: -8%

Results for COc1cc(Cl)c(C)cc1NC(=O)c1ccc(S(C)(=O)=O)cc1 ?
DT40 TDP1 no CPT: -1%; DT40 TDP1 CPT: -3%; HT1080-NT tox: 3%; ELG1 DNA repair: -2%; IL1B secr inh: inconclusive; HT1080 IDH1KD tx: 12%

What do the screens show for `CCOc1ccc(CCNc2nc3ccc(C)cc3n3cnnc23)cc1OCC`?
DT40 TDP1 no CPT: 16µM*; DT40 TDP1 CPT: inconclusive; HT1080-NT tox: 17%; ELG1 DNA repair: inconclusive; IL1B secr inh: 52; HT1080 IDH1KD tx: -7%

Results for COc1ccc(C(=O)NCCNc2ccccc2[N+](=O)[O-])cc1 ?
DT40 TDP1 no CPT: -22%; DT40 TDP1 CPT: inconclusive; HT1080-NT tox: 3%; ELG1 DNA repair: inconclusive; IL1B secr inh: inconclusive; HT1080 IDH1KD tx: -7%

How did CCOC(=O)C1CCN(C(=O)c2cc3c(=O)n4ccccc4nc3n2C)CC1 do in these assays?
DT40 TDP1 no CPT: 2%; DT40 TDP1 CPT: 1%; HT1080-NT tox: -9%; ELG1 DNA repair: 0%; IL1B secr inh: 6; HT1080 IDH1KD tx: 14%

What do the screens show for `C#CCOC(=O)C[N+](C)(C)CC#Cc1ccccc1`?
DT40 TDP1 no CPT: 8%; DT40 TDP1 CPT: 2%; HT1080-NT tox: 14%; ELG1 DNA repair: -1%; IL1B secr inh: 7; HT1080 IDH1KD tx: 3%

What do the screens show for `CCCn1c(SCC(=O)NCCCN2CCCC2=O)nc2ccccc2c1=O`?
DT40 TDP1 no CPT: -17%; DT40 TDP1 CPT: 23%; HT1080-NT tox: 0%; ELG1 DNA repair: inconclusive; IL1B secr inh: 27; HT1080 IDH1KD tx: -5%

What do the screens show for `Nc1ncn(C(=S)Nc2ccccc2)n1`?
DT40 TDP1 no CPT: 1.3µM*; DT40 TDP1 CPT: 1.2µM*; HT1080-NT tox: 6%; IL1B secr inh: inconclusive; HT1080 IDH1KD tx: 9%

How did Cc1ccsc1C1Nc2ccc3ncccc3c2C2=C1C(=O)CC(C)(C)C2 (stereo not drawn) do in these assays?
DT40 TDP1 no CPT: inconclusive; DT40 TDP1 CPT: 13µM*; HT1080-NT tox: 10µM*; ELG1 DNA repair: 12%; IL1B secr inh: 4; HT1080 IDH1KD tx: inconclusive

How did COc1ccc(/C=N/NC(=O)Cc2ccc(Cl)cc2)cc1OC do in these assays?
DT40 TDP1 no CPT: -7%; DT40 TDP1 CPT: inconclusive; HT1080-NT tox: -6%; ELG1 DNA repair: -2%; IL1B secr inh: -10; HT1080 IDH1KD tx: -8%
